From PubChem BioAssay (Tox21)
Results filed as inconclusive are left out. A call without a number means that no potency is given here. A structure can be active in one record and inactive in another. The source made the active and inactive calls. Unless noted, the call rests on the fitted dose curve.

What was measured:
[1] = Nuclear factor erythroid 2-related factor 2/antioxidant responsive element (Nrf2/ARE) small molecule agonists: qHTS cell viability counter screen in human keratinocytes (AID 1919968; active means well fitted curve in the direction sought with a large enough effect in the repeat runs; an effect the other way counts as inactive or inconclusive; further: nearly all actives have a fitted effect of over 55% in size; further: potency means the concentration at half of the fitted maximal effect)
Outline: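 In human HaCaT keratinocytes stably expressing an ARE-driven luciferase, compound exposure lasted 23 h at 37 C under 5% CO2. Viable cells are quantified with a protease-based fluorogenic reagent (CellTiter-Fluor) read 1 h after addition.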

[2] = Nuclear factor erythroid 2-related factor 2/antioxidant responsive element (Nrf2/ARE) small molecule agonists: luciferase reporter gene qHTS assay in human keratinocytes (AID 1919969); further: nearly all actives have a fitted effect of over 35% in size; further: potency means the concentration at half of the fitted maximal effect
[3] = molecular target: Gonadotropin-releasing hormone receptor (Homo sapiens) (UniProt P30968); experiment: Human gonadotropin-releasing hormone receptor (GnRHR) small molecule agonists, calcium flux assay in GnRHR-HEK293 cells (AID 1920063); further: nearly all actives have a fitted effect of over 35% in size
Chain of Gonadotropin-releasing hormone receptor (Homo sapiens) (P30968 whole entry, looked up): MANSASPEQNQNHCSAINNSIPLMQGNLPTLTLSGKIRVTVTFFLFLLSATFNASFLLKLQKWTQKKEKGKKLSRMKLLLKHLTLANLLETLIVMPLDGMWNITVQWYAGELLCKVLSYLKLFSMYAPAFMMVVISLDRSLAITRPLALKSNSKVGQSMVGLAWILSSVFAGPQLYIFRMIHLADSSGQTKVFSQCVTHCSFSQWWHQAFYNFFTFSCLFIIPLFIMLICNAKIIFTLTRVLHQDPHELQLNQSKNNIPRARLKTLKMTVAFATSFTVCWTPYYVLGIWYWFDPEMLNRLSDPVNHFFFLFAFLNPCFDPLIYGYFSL
Outline: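 Intracellular calcium rise is the read-out: engineered human GnRHR HEK293 cells, dye-loaded, are exposed to DMSO-dissolved compounds and fluorescence at Ex/Em 480/540 is tracked for 3 min.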

[4] = molecular target: KiSS-1 receptor (Homo sapiens) (UniProt Q969F8); experiment: Human kisspeptin (KISS1R) small molecule agonists, calcium flux assay in KISS1R-HEK293 cells (AID 1920064; active means well fitted curve in the direction sought with a large enough effect in the repeat runs; an effect the other way counts as inactive or inconclusive)
Chain of KiSS-1 receptor (Homo sapiens) (Q969F8 whole entry, looked up): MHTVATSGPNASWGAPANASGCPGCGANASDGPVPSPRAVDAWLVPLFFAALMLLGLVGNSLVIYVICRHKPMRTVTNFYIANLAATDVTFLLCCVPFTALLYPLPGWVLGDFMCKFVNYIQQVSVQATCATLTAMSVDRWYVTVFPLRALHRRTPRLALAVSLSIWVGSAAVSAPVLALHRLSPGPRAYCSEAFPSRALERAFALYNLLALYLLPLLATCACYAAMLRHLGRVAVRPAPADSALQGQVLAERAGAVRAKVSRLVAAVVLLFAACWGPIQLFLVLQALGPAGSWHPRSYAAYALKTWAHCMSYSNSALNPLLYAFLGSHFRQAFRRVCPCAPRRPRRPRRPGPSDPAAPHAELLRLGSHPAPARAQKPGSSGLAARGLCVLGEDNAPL
Outline: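 Concentration-response testing used 15 concentrations in triplicate on human KISS1R-expressing HEK293 cells. Calcium-dependent fluorescence (Ex/Em 480/540) was followed kinetically for 3 min after compound transfer.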

[5] = G protein-coupled receptor (GPCR) small molecule agonists, calcium flux assay: HEK293 wild type cell line counter screen (AID 1920065)
Outline: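 Fluorescence intensity signals activation. After overnight (18 h) culture and a 1 h calcium dye load at 37 C, compounds are added by pin tool and the plate read at 480/540 nm for 3 min in 1 s steps.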

[6] = p53 small molecule agonists, cell-based qHTS assay with human liver microsomes (AID 1963577);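 further: p53 response element beta-lactamase reporter cells with liver microsomes plus NADPH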
Outline: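 HLM-supplemented p53RE-bla reporter assay: 16 h compound exposure at 37 C, microsomes and NADPH each 0.5 mg/mL final, read by fluorescence intensity.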

[7] = p53 small molecule agonists, cell-based qHTS assay with rat liver microsomes (AID 1963578)
Outline: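 Quantitative HTS of the Tox21 10K library: p53RE-bla cells, rat liver microsomes plus NADPH at 0.5 mg/mL final each, 16 h at 37 C, beta-lactamase fluorescence detection.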

[8] = p53 small molecule agonists, cell-based qHTS assay with human liver microsomes: qHTS cell viability counter screen (AID 1963579); further: nearly all actives have a fitted effect of over 45% in size
Outline: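 Viability of p53RE-bla cells is measured as CellTiter-Glo luminescence following a 16 h, 37 C incubation with compound, liver microsomes from human donors and NADPH.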

[9] = p53 small molecule agonists, cell-based qHTS assay with rat liver microsomes: qHTS cell viability counter screen (AID 1963580); further: nearly all actives have a fitted effect of over 45% in size
Outline: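 Counter screen for cytotoxicity under metabolic activation: rat liver microsomes and NADPH, 0.5 mg/mL final each, added with compounds to p53RE-bla HCT-116 cells; 16 h at 37 C, then ATP luminescence read.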

[10] = p53 small molecule agonists, cell-based qHTS assay: qHTS cell viability counter screen (AID 1963581); further: nearly all actives have a fitted effect of over 45% in size
Outline: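 Luminescence from CellTiter-Glo, reflecting ATP content, serves as the cytotoxicity measure; it is taken after the 2 h reporter substrate step in HCT-116 p53RE-bla cells dosed for 16 h at 37 C.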

[11] = p53 small molecule agonists, cell-based qHTS assay (AID 1963582; active means well fitted activation curve with a large enough effect in the signal ratio in the repeat runs, not every such curve was filed as active; the % refers to the signal ratio; further: potency means the concentration at half of the fitted maximal effect)
Outline: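 After plating, p53RE-bla cells sat 5 h in the incubator; compounds or DMSO vehicle were pinned in; a 16 h incubation at 37 C followed; FRET substrate was added and, 2 h later at RT, fluorescence was measured.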

[12] = molecular target: 5-hydroxytryptamine receptor 2A (Homo sapiens) (UniProt P28223); experiment: 5-hydroxytryptamine receptor 2A (HTR2A) small molecule antagonists, cell-based qHTS assay (AID 1963586); further: nearly all actives have a fitted effect of over 45% in size; further: potency means the concentration at half of the fitted maximal effect
Chain of 5-hydroxytryptamine receptor 2A (Homo sapiens) (P28223 whole entry, looked up): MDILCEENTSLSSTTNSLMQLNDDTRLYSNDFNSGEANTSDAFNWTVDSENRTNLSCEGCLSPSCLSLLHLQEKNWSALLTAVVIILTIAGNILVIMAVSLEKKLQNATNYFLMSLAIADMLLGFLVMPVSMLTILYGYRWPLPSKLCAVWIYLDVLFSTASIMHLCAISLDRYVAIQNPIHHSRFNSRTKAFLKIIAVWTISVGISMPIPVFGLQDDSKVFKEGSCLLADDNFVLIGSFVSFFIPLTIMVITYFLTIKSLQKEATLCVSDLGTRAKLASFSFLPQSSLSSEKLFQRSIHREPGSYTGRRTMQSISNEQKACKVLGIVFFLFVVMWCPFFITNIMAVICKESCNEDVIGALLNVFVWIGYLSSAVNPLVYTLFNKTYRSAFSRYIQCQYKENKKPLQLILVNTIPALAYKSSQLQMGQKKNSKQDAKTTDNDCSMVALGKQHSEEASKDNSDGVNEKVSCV
Outline: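 CHO cells stably expressing human HTR2A were plated for 18 h at 37 C, then loaded with calcium dye for 1 h. Compounds were preincubated 5 min at room temperature before DOI (4 nM solution) was added. Kinetic fluorescence was read for 3 min.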

[13] = molecular target: 5-hydroxytryptamine receptor 2A (Homo sapiens) (UniProt P28223); experiment: 5-hydroxytryptamine receptor 2A (HTR2A) small molecule agonists, cell-based qHTS assay (AID 1963587); further: nearly all actives have a fitted effect of over 30% in size
Outline: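 HTR2A-CHO cells, plated 18 h at 37 C/5% CO2, dye-loaded 1 h at 37 C; compounds in DMSO added by pin tool (agonist mode). Intracellular calcium flux read as kinetic fluorescence on FDSS over 2 min at 1 s intervals.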

[14] = molecular target: Muscarinic acetylcholine receptor M1 (Homo sapiens) (UniProt P11229); experiment: Cholinergic receptor muscarinic 1 (CHRM1) small molecule antagonists, cell-based qHTS assay (AID 1963588); further: nearly all actives have a fitted effect of over 40% in size; further: potency means the concentration at half of the fitted maximal effect
Chain of Muscarinic acetylcholine receptor M1 (Homo sapiens) (P11229 whole entry, looked up): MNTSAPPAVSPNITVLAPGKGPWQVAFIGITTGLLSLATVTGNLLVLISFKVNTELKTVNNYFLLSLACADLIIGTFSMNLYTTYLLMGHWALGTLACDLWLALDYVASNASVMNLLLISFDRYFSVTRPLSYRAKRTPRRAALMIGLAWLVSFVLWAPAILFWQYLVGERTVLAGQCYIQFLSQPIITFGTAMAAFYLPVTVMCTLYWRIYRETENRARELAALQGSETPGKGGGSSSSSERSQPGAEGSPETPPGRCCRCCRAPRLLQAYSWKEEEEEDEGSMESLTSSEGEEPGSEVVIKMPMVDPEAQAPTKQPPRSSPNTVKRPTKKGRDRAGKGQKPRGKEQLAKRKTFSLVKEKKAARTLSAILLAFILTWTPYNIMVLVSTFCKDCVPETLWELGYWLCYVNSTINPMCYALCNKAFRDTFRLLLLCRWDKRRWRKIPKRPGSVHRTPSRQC
Outline: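 Compounds were tested at 15 concentrations in three independent runs. Dye-loaded CHRM1-CHO cells were exposed 5 min at room temperature before stimulation by acetylcholine added at 50nM. Intracellular calcium was read kinetically on FDSS for 3 min.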

[15] = molecular target: Muscarinic acetylcholine receptor M1 (Homo sapiens) (UniProt P11229); experiment: Cholinergic receptor muscarinic 1 (CHRM1) small molecule agonists, cell-based qHTS assay (AID 1963589); further: nearly all actives have a fitted effect of over 35% in size
Outline: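 Fluorescent calcium dye reports M1 activation in stably transfected CHO cells. Compounds, 15 concentrations, added after 1 h dye loading at 37 C; kinetic reading at 1 sec intervals.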

[16] = cAMP Responsive Elements (CRE) small molecule antagonists, cell-based qHTS assay (AID 1963591; active means well fitted inhibition curve with a large enough effect in the signal ratio in the repeat runs, not every such curve was filed as active; the % refers to the signal ratio)
Outline: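 Stimulation used NKH477 at a final 0.25 uM for 3 h in compound-treated CRE-bla HEK293T cells, seeded 18 h beforehand. Reporter activity was measured with LiveBLAzer B/G FRET substrate after 2 h at room temperature.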

[17] = molecular target: Beta-2 adrenergic receptor (Homo sapiens) (UniProt P07550); experiment: Adrenergic beta2 receptor (ADRB2) small molecule antagonists, cell-based qHTS assay (AID 1963592); further: series mostly up to about 92 µM; nearly all actives have a fitted effect of over 50% in size
Chain of Beta-2 adrenergic receptor (Homo sapiens) (P07550 whole entry, looked up): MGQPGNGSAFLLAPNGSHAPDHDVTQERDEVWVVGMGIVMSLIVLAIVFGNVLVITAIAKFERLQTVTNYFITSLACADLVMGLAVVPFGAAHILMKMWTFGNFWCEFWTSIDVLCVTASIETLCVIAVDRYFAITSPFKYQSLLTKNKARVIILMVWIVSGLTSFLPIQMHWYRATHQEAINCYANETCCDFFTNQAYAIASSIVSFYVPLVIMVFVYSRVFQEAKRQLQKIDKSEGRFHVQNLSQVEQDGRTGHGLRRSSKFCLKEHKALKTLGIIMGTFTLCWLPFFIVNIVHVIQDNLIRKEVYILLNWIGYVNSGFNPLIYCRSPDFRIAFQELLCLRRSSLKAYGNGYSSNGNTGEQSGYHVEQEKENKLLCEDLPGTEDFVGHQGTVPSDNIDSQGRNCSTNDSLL
Outline: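 Assay format: CHO-ADRB2 cells, 18-20hr seeding at 37C/5% CO2, then compound plus 1nM isoproterenol agonist mix for 0.5hr RT. Homogeneous time-resolved fluorescence cAMP detection after 1hr, expressed as 665/615 nm ratio.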

[18] = molecular target: D(2) dopamine receptor (Homo sapiens) (UniProt P14416); experiment: Dopamine D2 receptor (DRD2) small molecule agonists, cell-based qHTS assay (AID 1963594); further: nearly all actives have a fitted effect of over 35% in size
Chain of D(2) dopamine receptor (Homo sapiens) (P14416 whole entry, looked up): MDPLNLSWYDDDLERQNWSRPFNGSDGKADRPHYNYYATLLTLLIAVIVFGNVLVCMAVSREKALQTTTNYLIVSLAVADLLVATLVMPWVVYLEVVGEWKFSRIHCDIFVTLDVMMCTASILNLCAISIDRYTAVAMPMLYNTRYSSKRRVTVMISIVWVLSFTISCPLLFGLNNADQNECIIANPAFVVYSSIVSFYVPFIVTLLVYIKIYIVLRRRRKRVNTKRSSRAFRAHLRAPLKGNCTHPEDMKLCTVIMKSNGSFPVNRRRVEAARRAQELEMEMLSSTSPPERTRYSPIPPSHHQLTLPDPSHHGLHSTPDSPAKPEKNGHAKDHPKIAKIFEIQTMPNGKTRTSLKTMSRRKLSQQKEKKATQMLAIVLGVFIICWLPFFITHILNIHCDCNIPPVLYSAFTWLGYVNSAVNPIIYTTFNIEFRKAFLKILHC
Outline: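 HEK293 cells stably expressing DRD2 were cultured 24 h at 37 C, then given Ro20-1724 (0.1 mM final) and compounds for 10 min at room temperature. NKH477 (200nM) was then added for 30 min. cAMP was read by HTRF.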

[19] = molecular target: D(2) dopamine receptor (Homo sapiens) (UniProt P14416); experiment: Dopamine D2 receptor (DRD2) small molecule antagonists, cell-based qHTS assay (AID 1963595; active means well fitted inhibition curve with a large enough effect in the signal ratio in the repeat runs, with a control signal flat; the % refers to the signal ratio)
Outline: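 Antagonist mode in DRD2-HEK293 cells: after compound addition with 0.1 mM Ro20-1724, cells received quinpirole (12 nM) and NKH477 (200 nM) for 30 min at room temperature; HTRF cAMP read after 1 h detection.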

[20] = cAMP Responsive Elements (CRE) small molecule agonists, cell-based qHTS assay (AID 1963590)
Outline: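 Compound exposure lasted 3 h at 37 C/5% CO2 in CRE-bla HEK 293T cells grown in assay medium with 10% dialyzed FBS and 25 mM HEPES. Reporter signal came from LiveBLAzer B/G FRET substrate, 2 h, room temperature.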

| SMILES | Potency [1] | Potency [2] | Potency [3] | Potency [4] | Potency [5] | Potency [6] | Potency [7] | Potency [8] | Potency [9] | Potency [10] | Potency [11] | Potency [12] | Potency [13] | Potency [14] | Potency [15] | Potency [16] | Potency [17] | Potency [18] | Potency [19] | Potency [20] |
| --- | --- | --- | --- | --- | --- | --- | --- | --- | --- | --- | --- | --- | --- | --- | --- | --- | --- | --- | --- | --- |
| NC(=O)c1cc([N+](=O)[O-])cc([N+](=O)[O-])c1 | inactive | inactive | inactive | inactive | inactive | inactive | inactive | inactive | inactive | inactive | inactive | inactive | inactive | 460 nM (active) | inactive | inactive | inactive | inactive | inactive |  |
| CC(C)(OOC(C)(C)c1ccccc1)c1ccccc1 | inactive | 21.7 µM (active) | inactive | inactive | inactive | inactive | inactive | inactive | inactive | inactive | inactive | inactive | inactive | inactive | inactive | inactive | inactive | inactive | inactive |  |
| CC(Br)C(=O)O (configuration not stated) | inactive | inactive | inactive | inactive | inactive | inactive | inactive | inactive | inactive | inactive | inactive | inactive | inactive | inactive | inactive | inactive | inactive | inactive | inactive |  |
| CC(C)NC(=O)N1CC(=O)N(c2cc(Cl)cc(Cl)c2)C1=O | inactive | inactive | inactive | inactive | inactive | inactive | inactive | inactive | inactive | inactive | inactive | inactive | inactive | inactive | inactive | inactive | inactive | inactive | inactive |  |
| C(=NC1CCCCC1)=NC1CCCCC1 | 54.8 µM (active) | 30.6 µM (active) | inactive | inactive | inactive | inactive | inactive | inactive | inactive | inactive | inactive | inactive | inactive | inactive | inactive | inactive | inactive | inactive | inactive |  |
| CCCCCCCCCBr | inactive | inactive | inactive | inactive | inactive | inactive | inactive | inactive | inactive | inactive | inactive | inactive | inactive | inactive | inactive | inactive |  | inactive | inactive | inactive |
| COc1nc(NC(C)C)nc(NC(C)C)n1 | inactive | inactive | inactive | inactive | inactive | inactive | inactive | inactive | inactive | inactive | inactive | inactive | inactive | inactive | inactive |  | inactive | inactive | inactive | inactive |
| CC(O)CCO (configuration not stated) | inactive | inactive | inactive | inactive | inactive | inactive | inactive | inactive | inactive | inactive | inactive | inactive | inactive | inactive | inactive |  | inactive | inactive | inactive | inactive |
| Cc1ccc(C(=O)Cl)cc1 | inactive | inactive | inactive | inactive | inactive | inactive | inactive | inactive | inactive | inactive | inactive | inactive | inactive | inactive | inactive | inactive | inactive | inactive | inactive |  |
| C=CC1(C)OC(=O)N(c2cc(Cl)cc(Cl)c2)C1=O (configuration not stated) | inactive | 68.2 µM (active) and inactive | inactive | inactive | inactive | inactive | inactive | inactive | inactive | inactive | inactive | inactive | inactive | inactive | inactive | inactive |  | inactive | inactive | inactive |
| C[N+]1(C)CCCCC1 | inactive | inactive | inactive | inactive | inactive | inactive | inactive | inactive | inactive | inactive | inactive | inactive | inactive | inactive | inactive | inactive | inactive | inactive | inactive |  |
| O=C(Cl)OCCOCCOC(=O)Cl | inactive | inactive | inactive | inactive | inactive | inactive | inactive | inactive | inactive | inactive | inactive | inactive | inactive | inactive | inactive |  | inactive |  |  | inactive |
| Cc1cnc[nH]1 | inactive | inactive | inactive | inactive | inactive | inactive | inactive | inactive | inactive | inactive | inactive | inactive | inactive | inactive | inactive | inactive | inactive | inactive | inactive |  |
| CCOC(=O)C1(c2ccccc2)CCN(CCC(C#N)(c2ccccc2)c2ccccc2)CC1 | inactive | inactive | inactive | inactive | inactive | inactive | inactive | inactive | inactive | inactive | 7.93 µM (active) | 130 nM (active) | inactive | inactive | inactive | inactive | inactive |  | inactive | inactive |
| OC(O)C(Cl)(Cl)Cl | inactive | inactive | inactive | inactive | inactive | inactive | inactive | inactive | inactive | inactive | inactive | inactive | inactive | inactive | inactive |  | inactive | inactive |  | inactive |
